This is an account of results in PubChem BioAssay AID1481 (The Scripps Research Institute Molecular Screening Center, 2009).

About 920 (0.42%) of roughly 220,000 compounds were called active. No stated cut-off is given here; in the data, active means inhibition above about 15%; inactive means the rest. Only a selection was taken, and actives are over-represented in it overall.

Transitional endoplasmic reticulum ATPase (Homo sapiens), sequence (P55072 whole entry, looked up): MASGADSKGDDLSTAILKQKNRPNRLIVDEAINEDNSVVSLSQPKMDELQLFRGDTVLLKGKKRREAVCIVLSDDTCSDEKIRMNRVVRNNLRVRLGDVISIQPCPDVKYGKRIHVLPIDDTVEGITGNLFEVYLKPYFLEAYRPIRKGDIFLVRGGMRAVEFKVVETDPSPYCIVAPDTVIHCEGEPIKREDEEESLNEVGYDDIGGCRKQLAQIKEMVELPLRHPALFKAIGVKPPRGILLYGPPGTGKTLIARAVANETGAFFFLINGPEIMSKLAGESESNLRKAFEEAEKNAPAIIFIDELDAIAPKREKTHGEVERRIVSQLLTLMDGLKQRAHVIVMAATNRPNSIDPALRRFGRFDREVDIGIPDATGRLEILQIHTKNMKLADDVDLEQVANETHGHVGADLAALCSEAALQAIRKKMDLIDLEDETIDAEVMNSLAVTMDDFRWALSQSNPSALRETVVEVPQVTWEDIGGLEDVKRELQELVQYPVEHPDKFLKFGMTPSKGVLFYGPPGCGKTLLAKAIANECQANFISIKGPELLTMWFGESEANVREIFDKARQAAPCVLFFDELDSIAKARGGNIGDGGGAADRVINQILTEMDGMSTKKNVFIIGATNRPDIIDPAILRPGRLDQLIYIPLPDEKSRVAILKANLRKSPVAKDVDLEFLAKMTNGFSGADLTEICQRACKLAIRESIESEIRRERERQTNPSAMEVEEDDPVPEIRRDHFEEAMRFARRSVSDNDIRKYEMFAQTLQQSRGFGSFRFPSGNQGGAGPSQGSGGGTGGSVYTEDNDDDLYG

This experiment addresses Transitional endoplasmic reticulum ATPase (Homo sapiens) (UniProt P55072). In words: inhibitors of human p97 ATPase, primary screen, biochemical (AID 1481).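 Further: 0% = DMSO vehicle and 100% = wells lacking enzyme.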 Conditions: recombinant p97 ATPase, Kinase-Glo ATP luminescence, 3 h; at 8 µM; active compounds read high.
Turning to `O=C(CN1CCN(c2ccc(O)cc2)CC1)Nc1cc(S(=O)(=O)N2CCOCC2)ccc1Cl`, the inhibition is 6.43% (inactive).

With `C=CCNCCCCOc1ccccc1`, the inhibition was -1.97% (inactive).

As to `Cc1[nH][nH]c(=O)c1C(c1ccc(-c2ccc(Cl)cc2)o1)c1c(C)[nH][nH]c1=O`, the inhibition is 18.4% (active).

As to `NC(=O)c1ccc(NC(=O)COC(=O)c2c3c(nc4ccccc24)/C(=C\c2ccc4c(c2)OCO4)CCC3)cc1`, the inhibition was 21.3% (active).

In the case of `O=C(NC(=O)N1CCOCC1)c1ccccc1`, the inhibition was 5.31% (inactive).

For `O=C(/C=C/c1ccc2c(c1)OCCO2)c1ccc(O)cc1`, the inhibition is 9.09% (inactive).

Turning to `N=c1c2c3c(sc2ncn1N)CCCC3`, the inhibition was 5.38% (inactive).

With `COc1nc(N(C)C)nc(N2CC(=O)N(CCNS(=O)(=O)c3ccc(C)cc3)C2=N)n1`, the inhibition is 5.1% (inactive).

`C=CCn1c(N)c(C(=O)OCC(C)C)c2nc3ccccc3nc21`: the inhibition is 21.5% (active).

For the molecule `C=CCNC(=O)CSc1nc2scc(-c3ccco3)c2c(=O)n1CC=C`, the inhibition is 6.86% (inactive).

As for `COc1ccc(NC(=S)Nc2ccccc2Cl)cn1`, the inhibition was 2.95% (inactive).

For the molecule `CC(=O)c1cccc(-n2nnnc2SCC(=O)NNC(=O)C2CCCCC2)c1`, the inhibition is -0.28% (inactive).

For `O=C(CCl)N(Cc1cccc([N+](=O)[O-])c1)c1cccc(Cl)c1`, the inhibition was -3.6% (inactive).

Consider `O=C(OCC1O[C@@H](OC(=O)c2cc(O)c(O)c(O)c2)[C@@H](OC(=O)c2cc(O)c(O)c(O)c2)[C@@H](OC(=O)c2cc(O)c(O)c(O)c2)[C@@H]1OC(=O)c1cc(O)c(O)c(O)c1)c1cc(O)c(O)c(O)c1` (some centres undefined), for which the inhibition is 67% (active).

`CCOc1c(Br)cc(/C=C2\C(=O)N(CCC#N)N=C2C)cc1OC`: the inhibition was 26.9% (active).

With `O=S(=O)(Cc1ccccc1)c1nc2ccccc2n1Cc1ccccn1`, the inhibition was 2.46% (inactive).

As to `C=CCn1c(N)c(S(=O)(=O)c2cccs2)c2nc3ccccc3nc21`, the inhibition is 6.58% (inactive).

On to `COc1ccc2c(c1)CCc1cn3ncc(C#N)c3nc1-2`, for which the inhibition was 7.2% (inactive).

Regarding `Cc1cc(C)cc(NC(=O)N(C)Cc2ccccc2)c1`, the inhibition was -0.6% (inactive).

As to `C=CCNC(=S)NNC(=O)c1cc(Cl)ccc1OC`, the inhibition was 2.04% (inactive).

Take `NS(=O)(=O)c1ccc(NC(=O)COC(=O)c2c3c(nc4ccccc24)/C(=C\c2ccc4c(c2)OCO4)CCC3)cc1`: the inhibition is -1.8% (inactive).

Consider `O=C(c1[nH]ncc1-c1ccc(Cl)cc1)C1CO1` (centres undefined), for which the inhibition was 18.1% (active).

For `Cc1ccc(/C=N/NC(=O)COc2ccccc2-c2ccccc2)cc1`, the inhibition was -5.12% (inactive).

Turning to `O=C(CSc1nc2ccc([N+](=O)[O-])cc2[nH]1)c1ccc(Cl)cc1`, the inhibition was 2.81% (inactive).

On to `O=C(c1cccc(S(=O)(=O)N2CCOCC2)c1)N1CCOCC1`, for which the inhibition is 0.28% (inactive).

In the case of `Cc1cc(C)c(NC(=O)CN2C(=O)NC(Cc3ccccc3)C2=O)c(C)c1` (centres undefined), the inhibition was -0.65% (inactive).

In the case of `Clc1ccc(C2=CSC3=Nc4cccc5cccc(c45)N23)cc1`, the inhibition is 33% (active).

Take `CCOc1ccc(/C=N/Nc2nncc(-c3ccccc3)n2)cc1OC`: the inhibition was 0.88% (inactive).

With `O=C(N/N=C/c1sc(N2CCCCC2)nc1-c1cccs1)c1cccnc1`, the inhibition was -2.01% (inactive).

Regarding `COc1cc(OC)c(C(=O)Nc2ccccc2-c2ccccc2)cc1OC`, the inhibition was 0.92% (inactive).

As to `CCc1nn(CCCN2CCN(c3cccc(Cl)c3)CC2)c(=O)n1CCOc1ccccc1`, the inhibition was -5.07% (inactive).

Turning to `O=C(/C=C/c1ccc(N2CCOCC2)cc1)c1ccccc1`, the inhibition was 3.1% (inactive).

For `O=C(CC1N=C2c3ccccc3N=C(SCc3ccccc3Cl)N2C1=O)NCc1ccco1` (centres undefined), the inhibition was 2.64% (inactive).

Take `Fc1ccc(CNCc2ccc(Br)cc2)cc1`: the inhibition was 9.11% (inactive).

As for `Cc1cc(C)c2c(n1)nn1c(N3CCOCC3)cc(C)nc21`, the inhibition was 5.86% (inactive).

As for `COc1ccccc1CNC(=O)COc1ccc(C)nc1[N+](=O)[O-]`, the inhibition was 0.97% (inactive).

For `CCOC(=O)C(C)n1cnc2sc(C)c(C)c2c1=O` (centres undefined), the inhibition is -1.18% (inactive).

Turning to `Cc1ccccc1OCCC(=O)Nc1c(C)n(C)n(-c2ccccc2)c1=O`, the inhibition was 3.48% (inactive).

For `Cc1ccc2c(c1)NCC(C(=O)NC1CCC(C)CC1)O2` (centres undefined), the inhibition was 18.4% (active).

Regarding `CS(=O)(=O)N1CCC(C(=O)N2CCN(c3ccccc3)CC2)CC1`, the inhibition was 1.55% (inactive).

With `CC1CCN(c2ccc([N+](=O)[O-])c(SCCO)c2)CC1`, the inhibition was 7.8% (inactive).

As to `COc1ccc2c(c1)C(=C(C#N)C#N)C(=O)N2CCc1ccccc1`, the inhibition is 20.6% (active).

For the molecule `COc1ccc(C(=O)O/N=C(\N)Cc2ccc(Cl)cc2Cl)cc1OC`, the inhibition is -0.33% (inactive).

Turning to `O=C(Nc1ccccc1Cl)/C(Cl)=C(\Cl)S(=O)c1ccccc1` (centres undefined), the inhibition was 20% (active).

In the case of `COc1ccccc1C1C(C#N)=C(N)Oc2c1c(-c1ccccc1)nn2-c1ccccc1` (centres undefined), the inhibition was 27.6% (active).

As to `C=CCn1c(=S)[nH]c2scc(-c3ccco3)c2c1=O`, the inhibition was 15.2% (active).

As to `NC(=O)Cc1ccc2c(c1)[nH]c1ccccc12`, the inhibition is 2.82% (inactive).

On to `N#Cc1c(N2CCCCC2)nc(N)c2c(N)nc(SCC(=O)O)cc12`, for which the inhibition was 53.6% (active).

In the case of `Cn1sc(=O)c2cc(S(=O)(=O)NC3CC3)ccc21`, the inhibition is 13.5% (inactive).

For `CC(C)(C)c1cnnn1-c1ccc([N+](=O)[O-])cc1`, the inhibition was 4.98% (inactive).

For `COc1ccc(CC(=O)NCC(=O)N/N=C/c2cc(Br)ccc2OC)cc1`, the inhibition was -3.65% (inactive).

Regarding `COc1cccc(NC(=S)C(C#N)=C2N(C)c3ccccc3N2C)c1`, the inhibition is 4.23% (inactive).

Take `CN(C)c1ccc(/C=C/C(=O)c2ccc(C(C)(C)C)cc2)cc1[N+](=O)[O-]`: the inhibition was 3.04% (inactive).

On to `CN1CCN(/N=C2/C(=O)Nc3ccc([N+](=O)[O-])cc32)CC1`, for which the inhibition is -0.51% (inactive).

In the case of `Oc1ccc2ccccc2c1C=Nc1ccccc1`, the inhibition was 4.59% (inactive).

As to `Cc1cccc2cc(CN(Cc3nnnn3Cc3ccccc3)C3CCCC3)c(=O)[nH]c12`, the inhibition was 1.15% (inactive).

Turning to `Cc1cc(C)c(C#N)c(N2CCC(C(N)=O)CC2)n1`, the inhibition is 3.21% (inactive).

For `O=C(CCCn1c(=O)[nH]c2cc(Cl)ccc2c1=O)NCCN1CCN(c2ccccc2)CC1`, the inhibition is 1.79% (inactive).

Turning to `C/C(=N/NC(=S)Nc1ccccc1)c1ccc2c(c1)OCO2`, the inhibition is 2.26% (inactive).

On to `C/C(CCc1ccccc1)=N\NC(=O)c1ccc(CN2CCOCC2)cc1`, for which the inhibition was 6.17% (inactive).

Regarding `Cn1cccc1/C=N/NC(=O)CNc1cccc2ccccc12`, the inhibition was 3.45% (inactive).

In the case of `O=C(COc1ccc(/C=N/NS(=O)(=O)c2ccccc2)cc1)NCCc1ccccc1`, the inhibition is 0.13% (inactive).

Turning to `Cc1ccc(C(=O)N/C(=C/c2cccs2)C(=O)N2CCCCC2)cc1`, the inhibition is 1.51% (inactive).

Regarding `Nc1ccccc1Sc1ccc(C(F)(F)F)cc1[N+](=O)[O-]`, the inhibition is -3.21% (inactive).

With `O=C(Nc1nnc(Cc2ccccc2)s1)c1cnccn1`, the inhibition was 1.61% (inactive).

Consider `Nn1c(SCC(=O)Nc2nccs2)nncc1=O`, for which the inhibition was 3.78% (inactive).

`COc1ccc(CS(=O)/C(Cl)=C(/Cl)C(=O)Nc2ccc(OC)nc2)cc1` (centres undefined): the inhibition was 22% (active).

On to `CCc1nc2sc3c(Cl)ncnc3c2c2c1CCCC2`, for which the inhibition was 6.87% (inactive).

As to `CCC1C=C(c2ccccc2)C=CN=C1N(CC)CC` (centres undefined), the inhibition is -5.24% (inactive).

Regarding `C#CCOCCOCCOCCNc1nc(N2CCN(C(=O)[C@H](CCCCN)n3cc([C@@H](N)C(C)CC)nn3)CC2)nc(N2CCN(C(=O)[C@H](Cc3ccc(O)cc3)n3cc([C@@H](N)C(C)CC)nn3)CC2)n1` (some centres undefined), the inhibition is 13.3% (inactive).

Take `C#CCN1C(=O)C(O)(CC(=O)c2cc(OC)ccc2OC)c2ccccc21` (centres undefined): the inhibition was 4.75% (inactive).

Regarding `O=C(Nc1nnc(CCN2CCCCC2)s1)c1cccc(Cl)c1`, the inhibition was 2.22% (inactive).

As to `COc1ccnc(Oc2ccccc2)c1-c1ncn[nH]1`, the inhibition was 2.16% (inactive).

Take `C#CCOCCOCCOCCNc1nc(N2CCN(C(=O)C(Cc3ccc(O)cc3)n3cc(C(N)CC(C)C)nn3)CC2)nc(N2CCN(C(=O)C(Cc3ccc(O)cc3)n3cc(C(N)C(C)CC)nn3)CC2)n1` (centres undefined): the inhibition was 14.7% (active).

With `O=C(Nc1ccccc1Cl)c1ccc2nsnc2c1`, the inhibition was 2.33% (inactive).

As to `CN1CCC(=NNC(=O)c2ccc(N(Cc3ccc(Cl)cc3)S(C)(=O)=O)cc2)CC1`, the inhibition was -1.22% (inactive).

On to `Cn1c(=NC(=O)c2ccc3c(c2)OCCO3)sc2cc(S(C)(=O)=O)ccc21`, for which the inhibition is -0.6% (inactive).

Regarding `CC(C)/C=N/NC(=O)c1cc(Br)ccc1O`, the inhibition was -3.39% (inactive).

For the molecule `Oc1ccc(N=Cc2c(O)ccc3ccccc23)cc1`, the inhibition was 9.71% (inactive).

Take `CCc1ccccc1NC(=O)CN(c1ccc(OC)cc1OC)S(=O)(=O)c1ccccc1[N+](=O)[O-]`: the inhibition was 0.37% (inactive).

For the molecule `CC(=O)NC1C(OCc2ccccc2)OC(COC(C)=O)C(OC(C)=O)C1OC(C)=O` (centres undefined), the inhibition was 1.05% (inactive).

As for `O=C(Nc1ccc2c(c1)OCCO2)C(c1ccc(F)cc1)N1CCCCC1` (centres undefined), the inhibition was -0.16% (inactive).

As to `COC(=O)c1scc(S(=O)(=O)C(C)(C)C)c1-n1cccc1`, the inhibition is 3.92% (inactive).

For the molecule `COc1cc(C(F)(F)F)c(C(=O)N(C)c2ccc(Cl)cc2)cn1`, the inhibition was -1.66% (inactive).

In the case of `COc1ccc(Cl)cc1C(=O)NNC(=O)c1nc2nc(C)cc(C)n2n1`, the inhibition is 23.2% (active).

Consider `Cc1cc(C(C)(C)C)cc(C)c1N`, for which the inhibition was 7.52% (inactive).

In the case of `Nc1nc(SCC(=O)NN(c2ccccc2)c2ccccc2)n[nH]1`, the inhibition is -5.25% (inactive).

Regarding `CCC(=O)OCCNc1nc(-c2ccccc2)nc2ccccc12`, the inhibition was 4.18% (inactive).

With `CCOC(=O)c1ccccc1C(=O)N1CCOCCOCCOCC1`, the inhibition is -4.13% (inactive).

The term inhibition denotes the change of the read-out against control, counted positive when it falls.
